This note sets out measurements from PubChem BioAssay AID485346 (Sanford-Burnham Center for Chemical Genomics, 2010).

Screen size: about 330,000 compounds; about 10,000 (3%) were called active. This is one part of a sample in which actives are shown more often than they occur.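 Rule for the calls: active = inhibition of at least 50% at 8 µM in the primary screen; inactive = the rest.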

The target in the assay is Protein Mdm4 (Homo sapiens) + E3 ubiquitin-protein ligase Mdm2 (Homo sapiens) (UniProt O15151+Q00987). The assay can be described thus: disruptors of Mdm2/MdmX RING complex – cell-based, luminescence, split luciferase, SaOS-2, uHTS, primary screen (AID 485346). Conditions: SaOS-2 split-luciferase Mdm2/MdmX complementation, at 8 µM, hits give high values.
Protein Mdm4 (Homo sapiens) + E3 ubiquitin-protein ligase Mdm2 (Homo sapiens), sequence (O15151 whole entry, looked up): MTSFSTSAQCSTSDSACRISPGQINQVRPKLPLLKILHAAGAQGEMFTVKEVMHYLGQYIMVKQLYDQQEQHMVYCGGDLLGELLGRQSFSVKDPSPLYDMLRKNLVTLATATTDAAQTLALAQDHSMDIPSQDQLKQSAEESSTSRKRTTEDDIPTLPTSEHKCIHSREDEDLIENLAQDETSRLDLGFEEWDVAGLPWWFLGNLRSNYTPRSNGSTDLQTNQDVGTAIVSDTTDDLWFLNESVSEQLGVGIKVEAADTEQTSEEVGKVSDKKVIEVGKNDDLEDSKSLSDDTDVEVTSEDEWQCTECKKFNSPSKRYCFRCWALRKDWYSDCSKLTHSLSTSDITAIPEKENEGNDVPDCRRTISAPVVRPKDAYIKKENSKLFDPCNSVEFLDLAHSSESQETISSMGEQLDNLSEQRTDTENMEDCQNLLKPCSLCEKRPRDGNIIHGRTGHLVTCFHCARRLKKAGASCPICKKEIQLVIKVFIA
Protein Mdm4 (Homo sapiens) + E3 ubiquitin-protein ligase Mdm2 (Homo sapiens), sequence (Q00987 whole entry, looked up): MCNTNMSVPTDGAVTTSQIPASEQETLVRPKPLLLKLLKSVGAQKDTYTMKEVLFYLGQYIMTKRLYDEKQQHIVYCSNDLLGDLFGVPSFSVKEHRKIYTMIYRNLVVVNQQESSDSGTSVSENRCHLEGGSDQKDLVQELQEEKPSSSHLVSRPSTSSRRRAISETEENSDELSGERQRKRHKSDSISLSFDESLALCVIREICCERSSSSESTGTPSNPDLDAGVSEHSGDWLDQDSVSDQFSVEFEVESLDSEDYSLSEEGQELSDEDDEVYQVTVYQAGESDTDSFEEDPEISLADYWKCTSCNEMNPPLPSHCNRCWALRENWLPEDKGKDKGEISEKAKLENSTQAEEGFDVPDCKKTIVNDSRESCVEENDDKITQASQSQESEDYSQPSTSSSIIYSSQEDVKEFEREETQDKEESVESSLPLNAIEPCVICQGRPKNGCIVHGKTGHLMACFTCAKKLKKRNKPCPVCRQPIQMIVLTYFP
As usually defined, the inhibition is the relative decrease from the control value, in per cent. `CCC1CCCCN1CCCNC(=O)c1cc2c(Cl)nc3ccccc3c2s1` (configuration not stated): the inhibition is 58.7% (active).
With `O=c1c2ccccc2nc(N/N=C/c2ccccc2)n1O` the figure was -0.971% (inactive); with `CC(=O)NCCc1ccc(S(=O)(=O)Nc2ccc(C)c(S(=O)(=O)N3CCOCC3)c2)cc1`, 2.62% (inactive).
`O=C1/C(=C\c2ccccc2Cl)SC(=S)N1CCC(=O)N1CCCc2ccccc21`: the inhibition was 99.5% (active).
The value for `O=C(CSc1ccc(-c2ccc(Br)cc2)nn1)NCC1CCCO1` (configuration not stated) was -18.5% (inactive); that for `O=C(CSc1nccn1-c1cccc(F)c1)NC1CCCC1` was 6.79% (inactive); that for `Cc1ccccc1NC(=O)CN1C(=O)N/C(=C\c2cccn2-c2cccc(C(=O)O)c2)C1=O` was 11.8% (inactive).
With `COc1ccc(C(=O)OCC(=O)NCC2CCCO2)cc1[N+](=O)[O-]` (configuration not stated), the inhibition was -2.37% (inactive).
Regarding `Cc1cccc(C(=O)NCC(=O)OCC(=O)N2CC3(C)CC2CC(C)(C)C3)c1` (configuration not stated), the inhibition was -13.6% (inactive).
The value for `Cc1ccc2nc(N(CCN(C)C)C(=O)C3=COCCO3)sc2c1` was 23.3% (inactive); that for `O=c1oc2ccccc2c(CNc2ccccc2)c1[N+](=O)[O-]` was 7.52% (inactive); that for `CC[C@]1(O)C[C@@H]2CN(CCc3c([nH]c4ccccc34)[C@@](C(=O)OC)(c3cc4c(cc3OC)N(C)[C@H]3[C@@](O)(C(=O)OC)[C@H](OC(C)=O)[C@]5(CC)C=CCN6CC[C@]43[C@@H]65)C2)C1` was 85.9% (active).
The value for `COc1ccc(-c2nc3c(s2)CCc2onc(-c4ccc(OC)cc4)c2-3)cc1` was 1.93% (inactive); that for `COc1ccc(-c2c(C)cc3oc(=O)cc(-c4ccccc4)c3c2C)cc1OC` was 7.66% (inactive); that for `COc1cccc(CNC(=O)CN2C(=O)NC(Cc3ccccc3)(c3ccccc3)C2=O)c1` (configuration not stated) was -11% (inactive).
The value for `Cc1ccccc1CN1C(=O)c2ccccc2Sc2ccc(C(=O)NCCCN3CCOCC3)cc21` was 24.3% (inactive).
As to `CCOC(=O)C1CCN(Cc2c(C(=O)N3CCOCC3)nc3c(C)cccn23)CC1`, the inhibition is 15.2% (inactive).
The value for `COCC1CCN(C(=O)C2CCC(=O)N(CC3CCCCC3)C2)CC1` (configuration not stated) was -3.42% (inactive); that for `Cc1ccc(/C=C2/SC(=S)N(CCC(=O)NCCCN3CCOCC3)C2=O)cc1` was -3.05% (inactive); that for `CCc1[nH]nc(C(=O)N2CCCC(CNS(=O)(=O)c3cccs3)C2)c1C` (configuration not stated) was 7.22% (inactive).
With `O=C(NCC#CCSc1nnc(-c2cccc3ccccc23)o1)c1cccs1` the figure was 81.5% (active).
The value for `COc1ccccc1CNC(=O)COC(=O)c1cccs1` was -8.99% (inactive).
Take `CC1C(=O)N(Cc2ccccc2)c2ccccc2N1C(=O)c1ccccc1` (configuration not stated): the inhibition is 4.7% (inactive).
With `C=C(C)COc1ccc(-c2n[nH]c(C)c2-c2ccccc2)c(O)c1` the figure was 53.7% (active); with `COC(=O)c1sc(SC)c(S(=O)(=O)C(C)C)c1N/N=C(\C#N)S(=O)(=O)c1ccccn1`, 9.73% (inactive).
As for `CCN(CC)C(=O)Cn1cc(S(=O)(=O)CC(=O)NCc2ccc3c(c2)OCO3)c2ccccc21`, the inhibition is 15.5% (inactive).
As to `CCOc1ccc2nc(N(CCCN(C)C)C(=O)c3ccc(C(=O)c4ccccc4)cc3)sc2c1`, the inhibition is 48.2% (inactive).
With `O=C(CN1C(=O)C2C3C=CC(C3)C2C1=O)Nc1nc(-c2ccccn2)cs1` (configuration not stated) the figure was 33.1% (inactive); with `CC[C@]1(C(=O)OC)[C@H]2C(=O)N(Cc3ccccc3)C(=O)[C@H]2[C@H]2CN=C(SCc3ccccc3)N21`, 70% (active); with `Cc1ccc(CNC(=O)c2ccc(CS(=O)Cc3cccc(Cl)c3)o2)cc1` (configuration not stated), -2.29% (inactive).
With `COc1ccccc1C1C2=C(COC2=O)Nc2cc3c(cc21)OCO3` (configuration not stated) the figure was 64.9% (active).
With `COc1ccc2[nH]c3c(c2c1)CCN1C(=O)C(CC(=O)NCCc2ccccn2)C[C@H](C(=O)N2CCOCC2)[C@@]31C` (some centres not stated) the figure was 1.71% (inactive); with `CC(=O)N1CCN(CC(=O)Nc2ccc(SC(F)F)cc2)CC1`, -2.95% (inactive).
`CCC(C)NC(=O)c1cc(Cl)ccc1OC` (configuration not stated): the inhibition is 2.55% (inactive).
The value for `COc1cc(Cl)cc(C2NC(=O)NC(C)=C2C(=O)NCc2ccccc2)c1O` (configuration not stated) was -8.24% (inactive).
`CC(=O)Nc1ccc(C(=O)/C=C/c2ccc[nH]2)cc1`: the inhibition is 1.87% (inactive).
With `Cc1cccc(CN2CCC(CNC(=O)Nc3ccc(F)c(Cl)c3)CC2)c1` the figure was 51.6% (active).
With `CCOC(=O)N1CCN(C(=O)C(=O)Nc2sc3c(c2C#N)CC(C)(C)OC3)CC1` the figure was 13.5% (inactive); with `COc1cc(NC(=O)c2[nH]cnc2C(N)=O)cc(C(=O)Nc2cccc(C(F)(F)F)c2)c1`, 97.2% (active).
With `N#CC1(NC(=O)COC(=O)CSc2ccc(F)cc2)CCCCC1` the figure was 6.22% (inactive); with `CCOc1cc(-c2nc3cc(C)ccn3c2NCC2CCCO2)ccc1O` (configuration not stated), 22.2% (inactive).
`Cc1ccc(S(=O)(=O)/N=S(\C)C(C)C)cc1` (configuration not stated): the inhibition was 20.8% (inactive).
With `CN(C(=O)c1c(Cl)cnn1C)C12CC3CC(CC(C3)C1)C2` the figure was 4.45% (inactive).
On to `Cc1nc2nc(C)c(CCC(=O)N3CCN(c4ccccc4)CC3)c(C)n2n1`, for which the inhibition was 7.55% (inactive).
The value for `Fc1ccc(CNc2nc3ccccc3n3nnnc23)cc1` was 54% (active); that for `Cc1ccc(C(=O)Nc2ccc(NC(=O)c3cccs3)cc2)c(C)c1` was -14.7% (inactive).
The value for `O=C(/C=C/c1cccc([N+](=O)[O-])c1)OCC(=O)N1CCOCC1` was 9.38% (inactive); that for `CCCc1cc(=O)[nH]c(SCC(=O)OCc2ccccc2)n1` was 18.4% (inactive); that for `Cc1cccc(NC(=O)C2CCN(S(=O)(=O)c3cccc4cccnc34)CC2)c1` was 14% (inactive).
With `CC(C)CCSc1ncnc2c1oc1nc3c(cc12)COC(C)(C)C3`, the inhibition was -3.42% (inactive).
Consider `CCCCCCCCCCOC(=O)Cn1c(COc2ccc(C)cc2)[n+](C)c2ccccc21`, for which the inhibition was 91.9% (active).
In the case of `COc1ccc(NC(=O)[C@H](NC(=O)[C@@H]2Cc3ccccc3CN2)c2ccccc2)cc1`, the inhibition was -1.06% (inactive).
With `OCC1(Cc2ccccc2C(F)(F)F)CCN(Cc2cccc3cnccc23)CC1` the figure was -16.9% (inactive).
The value for `CCOc1ccc(N/C=C/C(=O)c2cc(OC)c(OC)c(OC)c2)cc1` was 28.5% (inactive); that for `Nc1nnn(CC(=O)N/N=C/c2ccccc2)n1` was 14.3% (inactive); that for `CC(=O)Nc1ccc(NC(=O)COC(=O)c2ccccc2C(=O)c2ccccc2)cc1` was 2.79% (inactive).
With `CC12CCC(C(=O)N(NC(=O)c3ccccc3O)C1=O)C2(C)C` (configuration not stated) the figure was 61.1% (active).
Regarding `COc1cc(/C=N/NC(=O)Cc2ccccc2)cc(OC)c1OC`, the inhibition was 4.45% (inactive).
The value for `CC(C)C[C@H](NC(=O)Nc1cccc(C(F)(F)F)c1)C(=O)O` was 29.7% (inactive).
With `COc1ccc(-c2nn(C)c(=O)c3ccccc23)cc1NC(=O)COc1ccccc1` the figure was 70.8% (active); with `O=S(=O)(Nc1cccc(Oc2ccc(Cl)cc2)n1)c1ccc(F)cc1`, 14.1% (inactive).
Consider `O=C(Nc1nnc(-c2ccc(F)cc2)s1)c1c(F)cccc1Cl`, for which the inhibition is 7.4% (inactive).
The value for `O=C(Nc1cccc2c1CCCC2)c1ccc(F)cc1` was 11.9% (inactive); that for `COc1ccc(NC(=O)NC2CC3CCCC(C2)N3Cc2ccccc2)cc1` (configuration not stated) was 5.4% (inactive); that for `CCC1CCCCN1CCCNC(=O)C1CCC(Cn2c(=O)[nH]c3ccccc3c2=O)CC1` (configuration not stated) was -28.9% (inactive).
The value for `CC1(C)CCSC(/C=C/c2ccccc2)=N1` was 85.2% (active); that for `COc1ccccc1NC(=O)CCCc1c[nH]c2ccccc12` was -3.5% (inactive); that for `COc1ccc(C2CC(c3ccc([N+](=O)[O-])cc3)=NN2C(C)=O)cc1` (configuration not stated) was -14% (inactive).
`O=C(CSc1nnc(CNC(=O)c2ccc(F)cc2)o1)Nc1ccc2c(c1)OCO2`: the inhibition is 5.86% (inactive).
With `CC(Sc1nnc(CNC(=O)c2ccccc2F)n1C)C(=O)Nc1nccs1` (configuration not stated), the inhibition is -5.88% (inactive).
The value for `COc1ccc(CCNC(=O)COC(=O)c2cnc(Cl)c(Cl)c2)cc1` was -24.9% (inactive).
Take `Cc1ccc(NC(=O)CC2C(=O)N(Cc3ccccc3)C(=S)N2NC(=O)c2cccc(F)c2)c(C)c1` (configuration not stated): the inhibition was 6.53% (inactive).
For the compound `COc1ccc(CNC(=O)C[C@H]2C[C@H](C(=O)N3CCOCC3)[C@@]3(C)c4[nH]c5cc(CCC(=O)N(C)C)ccc5c4CCN3C2=O)cc1OC`, the inhibition is 49.5% (inactive).
The value for `Brc1cnc(N2CCCC2)nc1N1CCCCC1` was -7.46% (inactive); that for `O=c1[nH]c(/C=C/c2cccc(Br)c2)nc2ccccc12` was 48.2% (inactive); that for `CC(=O)NC(Cc1ccc(F)c(F)c1)C(=O)NC1CCN(c2nnnn2-c2ccccc2)CC1` (configuration not stated) was 6.6% (inactive).
The value for `CC(C)(C)C1CCC(C(=O)Nc2cccnc2)CC1` (configuration not stated) was 19% (inactive); that for `Nc1ccc2nn(-c3ccc(Cl)cc3)nc2c1` was -91.9% (inactive); that for `Cn1nc(-c2ccccc2)c(CSc2cccc(Cl)c2)c1Cl` was 50.5% (active).
The value for `CN1CCC(N(C)S(=O)(=O)c2ccc(NC(=O)c3cccc(C#N)c3)cc2)CC1` was -11.1% (inactive); that for `Cc1ccc(C2CC(=O)NC(SCC(=O)OCc3ccccc3)=C2C#N)o1` (configuration not stated) was 58.1% (active).
On to `CC(OC(=O)c1ccc(-n2cnnn2)cc1)C(=O)NCc1ccccc1` (configuration not stated), for which the inhibition was 8.29% (inactive).
With `O=C(/C=C/c1ccc([N+](=O)[O-])o1)NNC(=O)c1ccc(F)cc1` the figure was 40% (inactive); with `FC(F)(F)c1nnc2c3ccccc3c(Cl)nn12`, 64.4% (active).
Regarding `Cc1ccc2c(C)c(C(=O)N(C)CCC3CCCCO3)oc2c1C` (configuration not stated), the inhibition is 27.9% (inactive).
The value for `CC(=O)c1nc2ccccc2n1Cc1ccccc1` was 4.16% (inactive).
With `CC1CCN(C(=O)c2ccc3c(c2)NC(=O)CN3)CC1` the figure was 13% (inactive); with `COc1ccc(C(=O)/C=C/Nc2ccccn2)cc1`, 56.3% (active); with `COc1cc(NS(=O)(=O)c2ccc(NC(=S)NC(=O)c3ccccc3)cc2)nc(OC)n1`, 13.4% (inactive).
With `O=C1c2ccccc2C(=O)N1CCC(c1ccccc1)c1ccco1` (configuration not stated) the figure was -4.99% (inactive); with `COC1=CCC2([N+](=O)[O-])CN(CC(=O)O)CC1([N+](=O)[O-])C2` (configuration not stated), 4.95% (inactive); with `CC(NC(=O)COC(=O)c1ccc2ccccc2n1)c1ccccc1` (configuration not stated), -14.1% (inactive).
